Experimental data from PubChem BioAssay (EPA / NIEHS).
Inconclusive results are not listed. Active and inactive are the calls of the source. How the source made its calls, unless noted: active means hit-call score of the fitted dose curve at least 0.9, where 1 is the maximum; inactive means score below 0.9.

Key:
[1] = BSK_3C_Proliferation: Cell Proliferation Assessment in the BioMAP Diversity Plus: 3C Assay (AID 2283006); conditions: primary human endothelial cells (HUVEC);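 on AC50: potency may reflect either rise or fall in cell number versus DMSO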
How it was run: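 Subconfluent HUVEC (3C system) cultured with chemical; relative cell number read at 48 h by sulforhodamine B total-protein staining (0.1% SRB after 10% TCA fixation, 560 nm). Bidirectional fit relative to DMSO.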

[2] = molecular target: Peroxisome proliferator-activated receptor gamma (Homo sapiens) (UniProt P37231); test: ATG_PPARg_TRANS: Attagene TRANS-FACTORIAL HepG2 Assay for human Peroxisome Proliferator-activated Receptor-gamma (PPARg) (AID 2283007; active means hit-call score of the fitted dose curve at least 0.9, where 1 is the maximum)
How it was run: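 Multiplexed reporter transcription units in HepG2, 24 h dosing, reporter transcripts quantified by fluorescent RT-PCR and capillary electrophoresis. Increase over DMSO scored.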

[3] = molecular target: human Retinoic Acid Receptor gamma (RARg), RARG (gene 5916) (UniProt P13631); test: ATG_RARg_TRANS: Attagene TRANS-FACTORIAL HepG2 Assay for human Retinoic Acid Receptor gamma (RARg) (AID 2283009; active means hit-call score of the fitted dose curve at least 0.9, where 1 is the maximum)
How it was run: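 HepG2 transiently transfected with GAL4-UAS reporter units and chimeric NR-Gal4 constructs; 24 h compound exposure. Reporter mRNA quantified by RT-PCR, FAM labeling, HpaI digestion and capillary electrophoresis; gain-of-signal versus DMSO.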

[4] = molecular target: human RAR-related Orphan Receptor gamma (RORg), RORC (gene 6097) (UniProt P51449); test: ATG_RORg_TRANS: Attagene TRANS-FACTORIAL HepG2 Assay for human RAR-related Orphan Receptor gamma (RORg) (AID 2283011; active means hit-call score of the fitted dose curve at least 0.9, where 1 is the maximum)
How it was run: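 First, HepG2 liver cells were transfected with GAL4-UAS-driven reporter constructs and the RORg-Gal4 fusion. Next, they were treated with chemical for 24 h. Finally, reporter mRNA was quantified by RT-PCR and capillary electrophoresis, with upward activity fitted against DMSO.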

[5] = molecular target: human Retinoid X Receptor beta (RXRb), RXRB (gene 6257) (UniProt P28702); test: ATG_RXRb_TRANS: Attagene TRANS-FACTORIAL HepG2 Assay for human Retinoid X Receptor beta (RXRb) (AID 2283013; active means hit-call score of the fitted dose curve at least 0.9, where 1 is the maximum)
How it was run: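 HepG2 cells were transiently transfected with multiplexed GAL4-UAS reporters and a chimeric RXRb-Gal4 construct, then exposed for 24 h. Reporter mRNA was quantified by RT-PCR, FAM labeling, HpaI digestion and capillary electrophoresis; gain of signal was scored against DMSO.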

[6] = read-out: E-selectin (Homo sapiens) (UniProt P16581); test: BSK_3C_Eselectin: BioMAP Diversity Plus: 3C Assay for Eselectin Biomarker Activity (AID 2283015); conditions: primary human endothelial cells (HUVEC); actives raise or lower the signal;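 further: cell surface E-selectin protein quantified by ELISA 24 h after dosing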
How it was run: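 ELISA read-out of E-selectin on endothelial monolayers after 24 h chemical treatment. Human umbilical vein primary cells served as the system, with DMSO defining baseline activity for bidirectional fitting.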

[7] = read-out: Monocyte Chemoattractant Protein-1 (MCP1), CCL2 (gene 6347); test: BSK_3C_MCP1: BioMAP Diversity Plus: 3C Assay for Monocyte Chemoattractant Protein-1 (MCP1) Biomarker Activity (AID 2283017); conditions: primary human endothelial cells (HUVEC); actives raise or lower the signal
How it was run: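 ELISA read-out of MCP-1 from human umbilical vein endothelial cell cultures harvested 24 h post-dosing. Gain or loss of signal was fitted relative to DMSO.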

[8] = read-out: Monocyte Chemoattractant Protein-1 (MCP1), CCL2 (gene 6347); test: BSK_4H_MCP1: BioMAP Diversity Plus: 4H Assay for Monocyte Chemoattractant Protein-1 (MCP1) Biomarker Activity (AID 2283018); conditions: primary human endothelial cells (HUVEC); actives raise or lower the signal
How it was run: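 Human umbilical vein endothelial cells (4H system) exposed to chemicals for 24 h in 96-well format. MCP-1 measured by ELISA; bidirectional fitting against DMSO, with SRB total-protein staining in parallel cultures for cytotoxicity.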

[9] = read-out: Human Leukocyte Antigen - DR isotype (HLADR), HLA-DRA (gene 3122); test: BSK_3C_HLADR: BioMAP Diversity Plus: 3C Assay for Human Leukocyte Antigen - DR isotype (HLADR) Biomarker Activity (AID 2283019); conditions: primary human endothelial cells (HUVEC); actives raise or lower the signal;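 on outcome: ELISA of cell-surface HLA-DR on HUVEC 24 h after dosing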
How it was run: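 ELISA readout of surface HLA-DR on human umbilical vein endothelium, taken 24 h after chemical treatment. Gain- and loss-of-signal were both fitted relative to DMSO.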

[10] = read-out: Interleukin-8 (IL8), CXCL8 (gene 3576); test: BSK_3C_IL8: BioMAP Diversity Plus: 3C Assay for Interleukin-8 (IL8) Biomarker Activity (AID 2283020); conditions: primary human endothelial cells (HUVEC); actives raise or lower the signal
How it was run: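 Primary human umbilical vein endothelial cells were dosed for 24 h. IL-8 was quantified by ELISA and fitted bidirectionally against DMSO. Cytotoxicity was assessed in parallel cultures by SRB staining at 560 nm.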

[11] = read-out: Monokine induced gamma interferon (MIG), CXCL9 (gene 4283); test: BSK_3C_MIG: BioMAP Diversity Plus: 3C Assay for Monokine induced gamma interferon (MIG) Biomarker Activity (AID 2283021); conditions: primary human endothelial cells (HUVEC); actives raise or lower the signal
How it was run: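 HUVEC primary endothelial cultures dosed with chemical; MIG quantified by ELISA at 24 h. Data fitted bidirectionally against DMSO control, with parallel SRB total-protein staining for cytotoxicity.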

[12] = molecular target: human Vitamin D Receptor (VDR), VDR (gene 7421) (UniProt P11473); test: ATG_VDR_TRANS: Attagene TRANS-FACTORIAL HepG2 Assay for human Vitamin D Receptor (VDR) (AID 2283022; active means hit-call score of the fitted dose curve at least 0.9, where 1 is the maximum)
How it was run: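 Steps: transfect HepG2 with GAL4-UAS-driven reporter constructs; dose compounds 24 h; isolate RNA, reverse-transcribe, PCR-amplify with 6-FAM-labelled primer extension and HpaI digestion; quantify fragments by capillary electrophoresis relative to DMSO.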

[13] = BSK_3C_SRB: Viability Assessment in the BioMAP Diversity Plus: 3C Assay (AID 2283023); conditions: primary human endothelial cells (HUVEC);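 further: fitted both ways against DMSO so a hit may be signal rise or drop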
How it was run: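 Absorbance at 560 nm of sulforhodamine B-stained (0.1%) total protein served as a cytotoxicity readout in human umbilical vein endothelial cells, 24 h after chemical treatment. Signal was fitted bidirectionally relative to DMSO.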

[14] = read-out: Matrix Metallopeptidase 1 (MMP1), MMP1 (gene 4312); test: BSK_BE3C_MMP1: BioMAP Diversity Plus: BE3C Assay for Matrix Metallopeptidase 1 (MMP1) Biomarker Activity (AID 2283024); conditions: primary human bronchial epithelial cells; actives raise or lower the signal
How it was run: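 Human primary bronchial epithelial cells (BE3C system) dosed for 24 h; MMP-1 quantified by ELISA. Bidirectional fit against DMSO; cytotoxicity tracked in parallel cultures by SRB total-protein staining.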

[15] = BSK_3C_Vis: BioMAP Diversity Plus: 3C Assay for Morphology Visualization (AID 2283025); conditions: primary human endothelial cells (HUVEC);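 further: fitted both ways so gain or loss versus DMSO counts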;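 on AC50: light microscopy image of cell morphology used as background control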
How it was run: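 Human umbilical vein endothelial cell morphology was inspected by light microscopy 24 h after chemical dosing; scored bidirectionally relative to DMSO.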

[16] = molecular target: human Thyroid Receptor alpha (THRa1), THRA (gene 7067) (UniProt P10827); test: ATG_THRa1_TRANS: Attagene TRANS-FACTORIAL HepG2 Assay for human Thyroid Receptor alpha (THRa1) (AID 2283014; active means hit-call score of the fitted dose curve at least 0.9, where 1 is the maximum)
How it was run: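 Reporter transcript induction, read by capillary electrophoresis of 6-FAM-labelled RT-PCR products, reflects activity of a transfected THRa1-Gal4 fusion in HepG2 liver cells. Cells were dosed for 24 h; activity was fitted in the positive direction against DMSO.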

[17] = molecular target: Retinoic acid receptor RXR-alpha (Homo sapiens) (UniProt P19793); test: ATG_RXRa_TRANS: Attagene TRANS-FACTORIAL HepG2 Assay for human Retinoid X Receptor alpha (RXRa) (AID 2283012; active means hit-call score of the fitted dose curve at least 0.9, where 1 is the maximum)
How it was run: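 HepG2 cells transiently transfected with GAL4-UAS reporter units and chimeric RXRa-Gal4 protein, treated 24 h. Reporter mRNA measured by RT-PCR, fluorescent labelling, HpaI digestion and capillary electrophoresis. Induction fitted against DMSO.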

[18] = read-out: Interleukin-1 alpha (IL1a), IL1A (gene 3552); test: BSK_BE3C_IL1a: BioMAP Diversity Plus: BE3C Assay for Interleukin-1 alpha (IL1a) Biomarker Activity (AID 2283016); conditions: primary human bronchial epithelial cells; actives raise or lower the signal
How it was run: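 Human primary bronchial epithelial cells, 24 h chemical exposure; IL-1a quantified by ELISA, fitted bidirectionally against DMSO. Cytotoxicity assessed in parallel by SRB total-protein staining at the time of measurement.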

[19] = molecular target: Nuclear receptor subfamily 1 group I member 2 (Homo sapiens) (UniProt O75469); test: ATG_PXR_TRANS: Attagene TRANS-FACTORIAL HepG2 Assay for human Pregnane X Receptor (PXR) (AID 2283008; active means hit-call score of the fitted dose curve at least 0.9, where 1 is the maximum)
How it was run: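 Measures mRNA induction of a GAL4-UAS-driven reporter in human HepG2 cells transiently expressing PXR fused to Gal4, following 24 h treatment. DMSO served as negative control and baseline.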

Sequence of E-selectin (Homo sapiens) (P16581 whole entry, looked up): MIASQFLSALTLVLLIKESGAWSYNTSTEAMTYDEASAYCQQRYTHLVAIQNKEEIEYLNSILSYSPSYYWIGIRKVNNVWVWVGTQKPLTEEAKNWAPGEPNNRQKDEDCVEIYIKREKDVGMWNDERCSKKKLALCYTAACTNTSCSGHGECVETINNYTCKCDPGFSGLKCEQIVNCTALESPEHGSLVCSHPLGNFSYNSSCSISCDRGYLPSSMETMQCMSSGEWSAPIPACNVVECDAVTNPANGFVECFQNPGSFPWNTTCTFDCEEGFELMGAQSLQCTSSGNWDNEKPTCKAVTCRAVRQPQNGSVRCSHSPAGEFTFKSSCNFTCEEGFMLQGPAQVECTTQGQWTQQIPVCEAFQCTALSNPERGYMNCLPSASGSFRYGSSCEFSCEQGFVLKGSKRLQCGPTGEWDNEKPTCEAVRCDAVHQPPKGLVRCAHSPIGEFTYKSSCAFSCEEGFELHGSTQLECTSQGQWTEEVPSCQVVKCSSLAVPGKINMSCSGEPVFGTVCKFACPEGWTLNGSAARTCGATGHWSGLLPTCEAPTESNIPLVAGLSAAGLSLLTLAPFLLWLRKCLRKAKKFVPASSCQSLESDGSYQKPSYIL
Sequence of human Vitamin D Receptor (VDR), VDR (gene 7421) (P11473 whole entry, looked up, the tested form may be a part): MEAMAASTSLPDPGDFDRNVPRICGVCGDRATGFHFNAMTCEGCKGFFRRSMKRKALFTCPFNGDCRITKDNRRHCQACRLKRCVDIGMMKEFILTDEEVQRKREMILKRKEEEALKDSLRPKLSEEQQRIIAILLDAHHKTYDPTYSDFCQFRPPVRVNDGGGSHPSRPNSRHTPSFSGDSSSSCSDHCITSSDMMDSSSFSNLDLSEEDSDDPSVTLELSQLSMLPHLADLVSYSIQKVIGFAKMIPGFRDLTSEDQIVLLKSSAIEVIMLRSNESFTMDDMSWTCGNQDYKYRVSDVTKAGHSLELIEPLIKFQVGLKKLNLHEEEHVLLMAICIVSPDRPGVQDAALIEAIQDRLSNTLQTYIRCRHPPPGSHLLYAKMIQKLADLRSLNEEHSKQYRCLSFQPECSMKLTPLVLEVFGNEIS
Sequence of human Retinoid X Receptor beta (RXRb), RXRB (gene 6257) (P28702 whole entry, looked up, the tested form may be a part): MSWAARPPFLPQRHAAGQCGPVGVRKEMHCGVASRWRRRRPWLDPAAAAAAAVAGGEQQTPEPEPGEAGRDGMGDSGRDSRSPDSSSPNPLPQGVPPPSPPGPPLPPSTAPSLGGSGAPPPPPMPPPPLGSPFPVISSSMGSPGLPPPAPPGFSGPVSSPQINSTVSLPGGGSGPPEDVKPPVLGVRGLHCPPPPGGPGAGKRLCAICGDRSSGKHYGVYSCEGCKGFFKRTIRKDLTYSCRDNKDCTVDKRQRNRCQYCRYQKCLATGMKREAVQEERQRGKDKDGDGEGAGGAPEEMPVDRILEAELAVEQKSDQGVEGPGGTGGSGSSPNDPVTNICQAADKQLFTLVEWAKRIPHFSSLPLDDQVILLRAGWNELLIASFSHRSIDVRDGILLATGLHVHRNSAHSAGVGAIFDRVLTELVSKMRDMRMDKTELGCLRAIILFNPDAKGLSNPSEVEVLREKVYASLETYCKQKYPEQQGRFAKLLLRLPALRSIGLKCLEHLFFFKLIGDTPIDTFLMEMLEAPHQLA
Sequence of human Thyroid Receptor alpha (THRa1), THRA (gene 7067) (P10827 whole entry, looked up, the tested form may be a part): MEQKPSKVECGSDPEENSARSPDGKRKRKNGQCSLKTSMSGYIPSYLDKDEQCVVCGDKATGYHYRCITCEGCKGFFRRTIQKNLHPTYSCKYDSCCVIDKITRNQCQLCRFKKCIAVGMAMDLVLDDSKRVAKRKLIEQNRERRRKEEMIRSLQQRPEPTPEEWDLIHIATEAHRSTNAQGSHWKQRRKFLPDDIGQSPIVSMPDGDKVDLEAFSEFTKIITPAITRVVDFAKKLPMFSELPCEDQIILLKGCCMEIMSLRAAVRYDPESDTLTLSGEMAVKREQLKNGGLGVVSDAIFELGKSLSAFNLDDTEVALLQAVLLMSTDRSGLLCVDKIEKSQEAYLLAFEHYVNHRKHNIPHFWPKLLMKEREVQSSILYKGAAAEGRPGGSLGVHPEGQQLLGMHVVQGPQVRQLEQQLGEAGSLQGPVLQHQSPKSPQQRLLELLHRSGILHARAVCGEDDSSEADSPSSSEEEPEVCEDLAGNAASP
Sequence of human RAR-related Orphan Receptor gamma (RORg), RORC (gene 6097) (P51449 whole entry, looked up, the tested form may be a part): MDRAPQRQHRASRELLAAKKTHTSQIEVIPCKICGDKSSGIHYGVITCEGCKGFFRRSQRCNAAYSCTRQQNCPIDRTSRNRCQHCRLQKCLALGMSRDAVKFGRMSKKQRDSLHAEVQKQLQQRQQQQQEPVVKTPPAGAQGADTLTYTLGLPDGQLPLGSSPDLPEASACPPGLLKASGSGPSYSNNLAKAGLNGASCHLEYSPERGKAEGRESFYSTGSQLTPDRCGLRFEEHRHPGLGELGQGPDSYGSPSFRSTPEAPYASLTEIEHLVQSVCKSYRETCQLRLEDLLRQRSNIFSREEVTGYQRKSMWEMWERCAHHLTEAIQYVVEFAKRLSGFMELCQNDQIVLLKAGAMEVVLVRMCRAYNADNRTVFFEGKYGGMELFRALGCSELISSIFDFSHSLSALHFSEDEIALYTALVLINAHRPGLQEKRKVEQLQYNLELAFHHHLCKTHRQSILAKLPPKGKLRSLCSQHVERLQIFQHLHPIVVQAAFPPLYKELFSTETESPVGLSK
Sequence of Retinoic acid receptor RXR-alpha (Homo sapiens) (P19793 whole entry, looked up, the tested form may be a part): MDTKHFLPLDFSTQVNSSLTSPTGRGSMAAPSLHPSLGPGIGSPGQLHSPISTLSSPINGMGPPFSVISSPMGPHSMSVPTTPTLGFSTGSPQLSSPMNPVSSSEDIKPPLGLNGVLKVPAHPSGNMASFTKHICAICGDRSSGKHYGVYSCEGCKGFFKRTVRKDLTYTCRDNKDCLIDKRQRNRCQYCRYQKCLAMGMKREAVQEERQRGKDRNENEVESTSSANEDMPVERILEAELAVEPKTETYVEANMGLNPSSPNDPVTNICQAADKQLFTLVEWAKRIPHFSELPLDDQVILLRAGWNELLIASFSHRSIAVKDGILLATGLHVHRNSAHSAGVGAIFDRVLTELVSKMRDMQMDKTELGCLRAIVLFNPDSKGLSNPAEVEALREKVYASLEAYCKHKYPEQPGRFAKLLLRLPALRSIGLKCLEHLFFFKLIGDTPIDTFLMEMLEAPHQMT
Sequence of Peroxisome proliferator-activated receptor gamma (Homo sapiens) (P37231 whole entry, looked up): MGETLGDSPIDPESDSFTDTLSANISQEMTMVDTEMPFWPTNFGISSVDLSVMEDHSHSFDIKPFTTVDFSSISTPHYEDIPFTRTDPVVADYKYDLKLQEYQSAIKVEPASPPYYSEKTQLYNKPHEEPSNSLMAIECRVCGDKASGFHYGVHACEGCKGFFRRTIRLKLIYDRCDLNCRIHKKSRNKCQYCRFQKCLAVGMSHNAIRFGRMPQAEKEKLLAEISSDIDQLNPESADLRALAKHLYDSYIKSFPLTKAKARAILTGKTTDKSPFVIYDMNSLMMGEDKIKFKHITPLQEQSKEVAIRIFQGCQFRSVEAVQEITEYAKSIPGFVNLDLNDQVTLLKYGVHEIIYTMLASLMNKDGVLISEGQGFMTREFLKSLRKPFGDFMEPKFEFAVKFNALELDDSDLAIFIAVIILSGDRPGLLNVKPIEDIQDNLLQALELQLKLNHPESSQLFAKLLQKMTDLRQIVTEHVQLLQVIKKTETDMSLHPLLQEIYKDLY
Sequence of human Retinoic Acid Receptor gamma (RARg), RARG (gene 5916) (P13631 whole entry, looked up, the tested form may be a part): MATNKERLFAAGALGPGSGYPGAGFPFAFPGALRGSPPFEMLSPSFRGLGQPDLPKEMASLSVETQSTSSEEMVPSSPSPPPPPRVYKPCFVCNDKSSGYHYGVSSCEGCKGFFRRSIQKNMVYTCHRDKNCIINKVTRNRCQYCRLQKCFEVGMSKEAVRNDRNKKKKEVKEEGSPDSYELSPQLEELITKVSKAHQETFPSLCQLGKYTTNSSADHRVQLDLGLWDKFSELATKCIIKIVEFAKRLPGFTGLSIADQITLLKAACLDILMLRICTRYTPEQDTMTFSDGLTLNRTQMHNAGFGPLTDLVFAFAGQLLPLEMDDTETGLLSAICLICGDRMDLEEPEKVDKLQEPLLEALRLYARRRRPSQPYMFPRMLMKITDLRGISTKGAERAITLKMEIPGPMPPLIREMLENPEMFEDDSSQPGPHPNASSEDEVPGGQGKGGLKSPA
Sequence of Nuclear receptor subfamily 1 group I member 2 (Homo sapiens) (O75469 whole entry, looked up, the tested form may be a part): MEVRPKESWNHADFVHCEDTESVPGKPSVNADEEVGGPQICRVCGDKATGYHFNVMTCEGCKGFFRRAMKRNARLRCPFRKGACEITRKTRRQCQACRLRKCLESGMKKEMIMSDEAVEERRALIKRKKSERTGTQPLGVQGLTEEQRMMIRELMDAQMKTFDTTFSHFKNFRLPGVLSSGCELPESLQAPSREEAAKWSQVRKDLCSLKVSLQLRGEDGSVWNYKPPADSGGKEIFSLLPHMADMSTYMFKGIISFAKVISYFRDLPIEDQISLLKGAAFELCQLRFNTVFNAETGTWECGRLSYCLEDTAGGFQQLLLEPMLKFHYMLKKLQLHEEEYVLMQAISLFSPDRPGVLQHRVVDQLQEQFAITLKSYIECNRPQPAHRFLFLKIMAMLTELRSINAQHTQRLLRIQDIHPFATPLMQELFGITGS

SMILES: CCOc1cccc(C2(N3CCN(c4ccccc4)CC3)CCC(C)CC2)c1 (configuration not stated)
- outcome [1]: inactive
- outcome [2]: inactive
- outcome [3]: inactive
- outcome [4]: inactive
- outcome [5]: inactive
- outcome [6]: inactive
- outcome [7]: inactive
- outcome [8]: inactive
- outcome [9]: inactive
- outcome [10]: inactive
- outcome [11]: inactive
- outcome [12]: inactive
- outcome [13]: inactive
- outcome [14]: inactive
- outcome [15]: inactive

SMILES: Cc1ccc(N)cc1
- outcome [1]: inactive
- outcome [4]: inactive
- outcome [5]: inactive
- outcome [16]: inactive
- outcome [6]: inactive
- outcome [7]: inactive
- outcome [8]: inactive
- outcome [9]: inactive
- outcome [10]: inactive
- outcome [11]: inactive
- outcome [13]: inactive
- outcome [15]: inactive

SMILES: CCCCOC(=O)c1ccccc1C(=O)OCc1ccccc1
- AC50 [1]: 14.4 µM (active)
- outcome [17]: inactive
- outcome [5]: inactive
- outcome [6]: inactive
- outcome [18]: inactive
- outcome [7]: inactive
- AC50 [8]: 11.8 µM (active)
- outcome [9]: inactive
- outcome [10]: inactive
- outcome [11]: inactive
- outcome [13]: inactive
- outcome [15]: inactive

SMILES: CCN(CC)N=O
- outcome [1]: inactive
- outcome [4]: inactive
- outcome [16]: inactive
- outcome [6]: inactive
- outcome [7]: inactive
- outcome [8]: inactive
- outcome [9]: inactive
- outcome [10]: inactive
- outcome [11]: inactive
- outcome [13]: inactive
- outcome [15]: inactive

SMILES: CN(C)c1ccccc1
- outcome [1]: inactive
- outcome [17]: inactive
- outcome [16]: inactive
- outcome [6]: inactive
- outcome [7]: inactive
- outcome [8]: inactive
- outcome [9]: inactive
- outcome [10]: inactive
- outcome [11]: inactive
- outcome [12]: inactive
- outcome [13]: inactive
- outcome [15]: inactive

SMILES: CCC12COCN1COC2
- outcome [1]: inactive
- outcome [17]: inactive
- outcome [6]: inactive
- outcome [7]: inactive
- outcome [8]: inactive
- outcome [9]: inactive
- outcome [10]: inactive
- outcome [11]: inactive
- outcome [13]: inactive
- outcome [15]: inactive

SMILES: CCCCC(CC)COC(=O)c1ccc(C(=O)OCC(CC)CCCC)c(C(=O)OCC(CC)CCCC)c1 (configuration not stated)
- outcome [1]: inactive
- outcome [17]: inactive
- outcome [6]: inactive
- outcome [7]: inactive
- outcome [8]: inactive
- outcome [9]: inactive
- outcome [10]: inactive
- outcome [11]: inactive
- outcome [12]: inactive
- outcome [13]: inactive
- outcome [14]: inactive
- outcome [15]: inactive

SMILES: OCCCBr
- outcome [1]: inactive
- outcome [19]: inactive
- outcome [4]: inactive
- outcome [5]: inactive
- outcome [16]: inactive
- outcome [6]: inactive
- outcome [18]: inactive
- outcome [7]: inactive
- outcome [8]: inactive
- outcome [9]: inactive
- outcome [10]: inactive
- outcome [11]: inactive
- outcome [12]: inactive
- outcome [13]: inactive
- outcome [14]: inactive
- outcome [15]: inactive

SMILES: CCCCCOC(=O)c1ccccc1C(=O)OCCCCC
- AC50 [1]: 19.1 µM (active)
- AC50 [2]: 49.7 µM (active)
- outcome [5]: inactive
- outcome [6]: inactive
- outcome [7]: inactive
- outcome [8]: inactive
- AC50 [9]: 20 µM (active)
- outcome [10]: inactive
- outcome [11]: inactive
- AC50 [13]: 32.2 µM (active)
- AC50 [15]: 39 µM (active)

SMILES: O=C(N[C@H](c1ccccc1)[C@@H]1CN2CCC1CC2)c1c(Cl)ccc(C(F)(F)F)c1Cl
- AC50 [1]: 29.7 µM (active)
- outcome [5]: inactive
- outcome [6]: inactive
- AC50 [7]: 14.3 µM (active)
- outcome [8]: inactive
- outcome [9]: inactive
- AC50 [10]: 19 µM (active)
- outcome [11]: inactive
- outcome [12]: inactive
- AC50 [13]: 29.7 µM (active)
- AC50 [15]: 14.5 µM (active)
